A number with no mark means an inactive call. Inconclusive results are not listed. A call without a number means that no potency is given here. Calls of active or inactive are those of the source. Unless noted, calls come from the whole dose curve.
Experiments:
[1] = Nuclear factor erythroid 2-related factor 2/antioxidant responsive element (Nrf2/ARE) small molecule agonists: qHTS cell viability counter screen in human keratinocytes (AID 1919968; active = well fitted curve in the direction sought with a large enough effect in the repeat runs; an effect the other way counts as inactive or inconclusive; note: nearly all actives have a fitted effect of over 55% in size)
Outline: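 Stably transfected HaCaT (KeratinoSens), 1,500/well. Test agents in DMSO were applied for 23 h, 37 C/5% CO2. CellTiter-Fluor was incubated 1 h before the fluorescence read.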

[2] = Nuclear factor erythroid 2-related factor 2/antioxidant responsive element (Nrf2/ARE) small molecule agonists: luciferase reporter gene qHTS assay in human keratinocytes (AID 1919969); note: nearly all actives have a fitted effect of over 35% in size; note: potency is the fitted concentration of half-maximal effect
[3] = target: Gonadotropin-releasing hormone receptor (Homo sapiens) (UniProt P30968); test: Human gonadotropin-releasing hormone receptor (GnRHR) small molecule agonists, calcium flux assay in GnRHR-HEK293 cells (AID 1920063); note: nearly all actives have a fitted effect of over 35% in size
Gonadotropin-releasing hormone receptor (Homo sapiens), sequence (P30968 whole entry, looked up): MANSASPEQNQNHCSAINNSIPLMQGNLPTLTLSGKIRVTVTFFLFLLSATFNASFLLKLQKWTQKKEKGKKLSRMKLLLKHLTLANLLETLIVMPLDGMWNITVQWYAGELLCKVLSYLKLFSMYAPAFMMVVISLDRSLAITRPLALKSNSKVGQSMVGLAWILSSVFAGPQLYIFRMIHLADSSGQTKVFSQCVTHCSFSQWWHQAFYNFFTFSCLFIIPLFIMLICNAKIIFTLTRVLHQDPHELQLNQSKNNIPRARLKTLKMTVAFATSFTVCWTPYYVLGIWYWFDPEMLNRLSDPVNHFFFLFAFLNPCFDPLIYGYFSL
Outline: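 Stable human GnRHR HEK293 line. 18 h plating, then calcium dye for 1 h at 37 C. Agonist-mode compound addition from DMSO stocks; fluorescence monitored 3 min.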

[4] = target: KiSS-1 receptor (Homo sapiens) (UniProt Q969F8); test: Human kisspeptin (KISS1R) small molecule agonists, calcium flux assay in KISS1R-HEK293 cells (AID 1920064; active = well fitted curve in the direction sought with a large enough effect in the repeat runs; an effect the other way counts as inactive or inconclusive)
KiSS-1 receptor (Homo sapiens), sequence (Q969F8 whole entry, looked up): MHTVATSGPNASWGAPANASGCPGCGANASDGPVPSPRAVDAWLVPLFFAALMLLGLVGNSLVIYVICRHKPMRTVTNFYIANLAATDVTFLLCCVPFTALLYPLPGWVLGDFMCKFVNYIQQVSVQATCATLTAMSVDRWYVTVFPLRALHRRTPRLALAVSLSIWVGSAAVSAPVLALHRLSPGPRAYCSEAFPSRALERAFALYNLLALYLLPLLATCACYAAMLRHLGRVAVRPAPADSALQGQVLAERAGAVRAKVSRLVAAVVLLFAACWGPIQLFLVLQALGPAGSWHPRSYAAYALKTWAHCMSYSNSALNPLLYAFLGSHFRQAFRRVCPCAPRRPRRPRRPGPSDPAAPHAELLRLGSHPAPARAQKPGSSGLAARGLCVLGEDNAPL
Outline: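 After overnight (18 h) culture at 37 C/5% CO2, human KISS1R-HEK293 cells received calcium dye for 1 h, then test compound; emission at 540 nm (excitation 480 nm) was tracked for 3 min.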

[5] = G protein-coupled receptor (GPCR) small molecule agonists, calcium flux assay: HEK293 wild type cell line counter screen (AID 1920065)
Outline: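 Following 18 h incubation at 37 C/5% CO2, plates got calcium dye for 1 h; compounds, ATP or DMSO were then pinned in and fluorescence followed kinetically (480/540 nm).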

[6] = p53 small molecule agonists, cell-based qHTS assay with human liver microsomes (AID 1963577);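 note: p53 response element beta-lactamase reporter cells with liver microsomes plus NADPH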
Outline: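 HLM-supplemented p53RE-bla reporter assay: 16 h compound exposure at 37 C, microsomes and NADPH each 0.5 mg/mL final, read by fluorescence intensity.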

[7] = p53 small molecule agonists, cell-based qHTS assay with rat liver microsomes (AID 1963578)
Outline: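 Quantitative HTS of the Tox21 10K library: p53RE-bla cells, rat liver microsomes plus NADPH at 0.5 mg/mL final each, 16 h at 37 C, beta-lactamase fluorescence detection.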

[8] = p53 small molecule agonists, cell-based qHTS assay with human liver microsomes: qHTS cell viability counter screen (AID 1963579); note: nearly all actives have a fitted effect of over 45% in size
Outline: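 Viability of p53RE-bla cells is measured as CellTiter-Glo luminescence following a 16 h, 37 C incubation with compound, liver microsomes from human donors and NADPH.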

[9] = p53 small molecule agonists, cell-based qHTS assay with rat liver microsomes: qHTS cell viability counter screen (AID 1963580); note: nearly all actives have a fitted effect of over 45% in size
Outline: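 Rat liver microsome (0.5 mg/mL final) and NADPH (0.5 mg/mL final) co-incubation with compounds for 16 h at 37 C on HCT-116 p53RE-bla cells; cytotoxicity taken from intracellular ATP luminescence.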

[10] = p53 small molecule agonists, cell-based qHTS assay: qHTS cell viability counter screen (AID 1963581); note: nearly all actives have a fitted effect of over 45% in size
Outline: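 qHTS counter screen: 16 h compound exposure at 37 C of p53RE-bla HCT-116 cells (4,000 per well, seeded 5 h prior), cell viability by ATP luminescence.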

[11] = p53 small molecule agonists, cell-based qHTS assay (AID 1963582; active = well fitted activation curve with a large enough effect in the signal ratio in the repeat runs, not every such curve was filed as active; the % refers to the signal ratio)
Outline: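 Measured: fluorescence from cleaved LiveBLAzer substrate. System: p53RE-bla cells, 16 h compound treatment at 37 C, 2 h substrate step at room temperature.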

[12] = target: 5-hydroxytryptamine receptor 2A (Homo sapiens) (UniProt P28223); test: 5-hydroxytryptamine receptor 2A (HTR2A) small molecule agonists, cell-based qHTS assay (AID 1963587); note: nearly all actives have a fitted effect of over 30% in size; note: potency is the fitted concentration of half-maximal effect
5-hydroxytryptamine receptor 2A (Homo sapiens), sequence (P28223 whole entry, looked up): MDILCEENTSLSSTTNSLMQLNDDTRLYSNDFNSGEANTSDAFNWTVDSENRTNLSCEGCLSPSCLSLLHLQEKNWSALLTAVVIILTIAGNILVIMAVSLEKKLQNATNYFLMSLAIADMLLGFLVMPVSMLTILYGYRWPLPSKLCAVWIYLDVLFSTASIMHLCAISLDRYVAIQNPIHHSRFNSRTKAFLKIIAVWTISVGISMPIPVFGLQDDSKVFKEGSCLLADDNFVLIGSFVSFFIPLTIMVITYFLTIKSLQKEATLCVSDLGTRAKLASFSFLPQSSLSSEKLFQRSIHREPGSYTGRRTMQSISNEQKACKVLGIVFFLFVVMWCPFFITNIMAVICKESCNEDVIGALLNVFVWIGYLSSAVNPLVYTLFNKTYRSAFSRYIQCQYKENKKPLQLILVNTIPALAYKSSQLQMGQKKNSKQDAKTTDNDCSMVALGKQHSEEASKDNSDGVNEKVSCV
Outline: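 Kinetic calcium-flux fluorescence (2 min, 1 sec intervals) after compound addition in agonist mode. HTR2A-CHO cells were cultured 18 h, then dye-loaded 1 h at 37 C.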

[13] = target: Muscarinic acetylcholine receptor M1 (Homo sapiens) (UniProt P11229); test: Cholinergic receptor muscarinic 1 (CHRM1) small molecule antagonists, cell-based qHTS assay (AID 1963588); note: nearly all actives have a fitted effect of over 40% in size; note: potency is the fitted concentration of half-maximal effect
Muscarinic acetylcholine receptor M1 (Homo sapiens), sequence (P11229 whole entry, looked up): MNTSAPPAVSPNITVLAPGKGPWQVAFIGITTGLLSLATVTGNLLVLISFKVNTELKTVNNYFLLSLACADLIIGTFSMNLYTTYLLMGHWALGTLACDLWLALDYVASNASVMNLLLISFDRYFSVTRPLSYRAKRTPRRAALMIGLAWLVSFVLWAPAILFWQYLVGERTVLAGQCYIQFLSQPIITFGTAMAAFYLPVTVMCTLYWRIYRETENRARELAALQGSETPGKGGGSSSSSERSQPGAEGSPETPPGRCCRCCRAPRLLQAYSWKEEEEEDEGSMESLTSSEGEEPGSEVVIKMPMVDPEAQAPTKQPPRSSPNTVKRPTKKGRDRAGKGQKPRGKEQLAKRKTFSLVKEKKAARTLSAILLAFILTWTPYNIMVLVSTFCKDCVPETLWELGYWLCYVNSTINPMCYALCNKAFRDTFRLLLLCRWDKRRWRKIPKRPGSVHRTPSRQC
Outline: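 Compounds were tested at 15 concentrations in three independent runs. Dye-loaded CHRM1-CHO cells were exposed 5 min at room temperature before stimulation by acetylcholine added at 50nM. Intracellular calcium was read kinetically on FDSS for 3 min.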

[14] = target: Muscarinic acetylcholine receptor M1 (Homo sapiens) (UniProt P11229); test: Cholinergic receptor muscarinic 1 (CHRM1) small molecule agonists, cell-based qHTS assay (AID 1963589); note: nearly all actives have a fitted effect of over 35% in size
Outline: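 Kinetic fluorescence (1 s intervals) of calcium-sensitive dye in human M1 CHO cells after compound addition; cells pre-incubated 18 h at 37 C/5% CO2 and dye-loaded 1 h.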

[15] = cAMP Responsive Elements (CRE) small molecule agonists, cell-based qHTS assay (AID 1963590)
Outline: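 Test agents in DMSO were incubated 3 h at 37 C/5% CO2 with CRE-bla HEK 293T cells seeded 18 h earlier; LiveBLAzer B/G FRET substrate was added and read after 2 h at room temperature.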

[16] = cAMP Responsive Elements (CRE) small molecule antagonists, cell-based qHTS assay (AID 1963591; active = well fitted inhibition curve with a large enough effect in the signal ratio in the repeat runs, not every such curve was filed as active; the % refers to the signal ratio)
Outline: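 Reporter line CRE-bla HEK 293T in dialyzed-FBS DMEM; cells preincubated 18 h, treated 3 h with compound plus NKH477 (0.25 uM final); LiveBLAzer FRET, 2 h RT.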

[17] = target: Beta-2 adrenergic receptor (Homo sapiens) (UniProt P07550); test: Adrenergic beta2 receptor (ADRB2) small molecule antagonists, cell-based qHTS assay (AID 1963592); note: series mostly up to about 92 µM; nearly all actives have a fitted effect of over 50% in size
Beta-2 adrenergic receptor (Homo sapiens), sequence (P07550 whole entry, looked up): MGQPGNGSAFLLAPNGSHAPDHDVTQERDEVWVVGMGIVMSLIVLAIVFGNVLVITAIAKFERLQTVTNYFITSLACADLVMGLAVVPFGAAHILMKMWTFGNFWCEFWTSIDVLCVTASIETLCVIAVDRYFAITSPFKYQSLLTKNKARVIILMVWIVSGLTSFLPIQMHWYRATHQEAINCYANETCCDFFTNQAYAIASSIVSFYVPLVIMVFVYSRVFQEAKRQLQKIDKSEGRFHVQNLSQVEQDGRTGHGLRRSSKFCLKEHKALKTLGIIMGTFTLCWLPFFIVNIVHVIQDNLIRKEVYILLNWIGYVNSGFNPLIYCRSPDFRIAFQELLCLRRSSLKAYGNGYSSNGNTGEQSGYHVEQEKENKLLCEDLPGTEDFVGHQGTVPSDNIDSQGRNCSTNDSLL
Outline: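 Assay format: CHO-ADRB2 cells, 18-20hr seeding at 37C/5% CO2, then compound plus 1nM isoproterenol agonist mix for 0.5hr RT. Homogeneous time-resolved fluorescence cAMP detection after 1hr, expressed as 665/615 nm ratio.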

[18] = target: Beta-2 adrenergic receptor (Homo sapiens) (UniProt P07550); test: Adrenergic beta2 receptor (ADRB2) small molecule agonists, cell-based qHTS assay (AID 1963593);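 note: CHO cells stably overexpressing human ADRB2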
Outline: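 CHO cells stably over-expressing ADRB2 were plated overnight at 37C, then dosed with compounds plus a stimulation mix containing 100uM IBMX and 25uM Ro-20-1724 for 0.5hr at room temperature. cAMP was measured by HTRF competition, 1hr.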

[19] = target: D(2) dopamine receptor (Homo sapiens) (UniProt P14416); test: Dopamine D2 receptor (DRD2) small molecule agonists, cell-based qHTS assay (AID 1963594); note: nearly all actives have a fitted effect of over 35% in size
D(2) dopamine receptor (Homo sapiens), sequence (P14416 whole entry, looked up): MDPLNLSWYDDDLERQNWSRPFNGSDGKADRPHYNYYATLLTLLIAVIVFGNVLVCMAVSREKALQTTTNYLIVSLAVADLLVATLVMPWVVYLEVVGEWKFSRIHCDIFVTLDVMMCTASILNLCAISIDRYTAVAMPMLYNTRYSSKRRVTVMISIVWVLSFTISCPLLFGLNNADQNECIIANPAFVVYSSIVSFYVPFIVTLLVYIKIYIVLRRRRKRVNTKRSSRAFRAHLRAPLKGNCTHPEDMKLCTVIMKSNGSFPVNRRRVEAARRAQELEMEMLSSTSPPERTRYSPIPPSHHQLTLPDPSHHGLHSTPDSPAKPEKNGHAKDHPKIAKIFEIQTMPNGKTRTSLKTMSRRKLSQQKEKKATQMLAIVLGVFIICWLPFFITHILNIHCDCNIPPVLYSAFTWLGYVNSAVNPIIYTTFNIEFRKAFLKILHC
Outline: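 cAMP accumulation in DRD2-HEK293 cells measured by HTRF after 1 h detection; compounds added 10 min before NKH477 (200nM […]) forskolin-analogue stimulation, 30 min at room temperature, with Ro20-1724 present at 0.1 mM final.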

[20] = target: D(2) dopamine receptor (Homo sapiens) (UniProt P14416); test: Dopamine D2 receptor (DRD2) small molecule antagonists, cell-based qHTS assay (AID 1963595; active = well fitted inhibition curve with a large enough effect in the signal ratio in the repeat runs, with a control signal flat; the % refers to the signal ratio)
Outline: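 Antagonism was scored as restored cAMP in HEK293-DRD2 cells. These cells were stimulated with 200 nM NKH477 and 12 nM quinpirole for 30 min at room temperature, in the presence of 0.1 mM Ro20-1724.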

Compound	Potency [1]	Potency [2]	Potency [3]	outcome [4]	outcome [5]	Potency [6]	Potency [7]	Potency [8]	Potency [9]	Potency [10]	Potency [11]	Potency [12]	Potency [13]	Potency [14]	Potency [15]	Potency [16]	Potency [17]	Potency [18]	Potency [19]	Potency [20]
C#Cc1ccc(-c2ccccc2F)cc1	inactive	inactive	inactive	inactive	inactive	inactive	inactive	inactive	inactive	inactive	inactive	inactive	inactive	inactive	inactive	inactive	inactive	inactive	inactive	inactive
O=C(OC1C[C@H]2CC[C@@H](C1)[N+]21CCCC1)C(O)(c1ccccc1)c1ccccc1 (stereo not given in full)	inactive	inactive	inactive	inactive	inactive	inactive	inactive	inactive	inactive	inactive	inactive	inactive	0.0015 µM (active)	inactive	inactive	inactive	inactive	inactive	inactive	inactive
C=C1C[C@@]23CC[C@H]4[C@@](C)(CCC[C@@]4(C)C(=O)O[C@@H]4O[C@H](CO)[C@@H](O)[C@H](O)[C@H]4O)[C@@H]2CC[C@]1(O[C@@H]1O[C@H](CO)[C@@H](O)[C@H](O[C@@H]2O[C@H](CO)[C@@H](O)[C@H](O)[C@H]2O)[C@H]1O[C@@H]1O[C@H](CO)[C@@H](O)[C@H](O)[C@H]1O)C3	inactive	inactive	inactive	inactive	inactive	inactive	inactive	inactive	inactive	inactive	inactive	inactive	inactive	inactive	inactive		inactive		inactive	inactive
Cc1nnc(C(=O)NC(C)(C)c2nc(C(=O)NCc3ccc(F)cc3)c(O)c(=O)n2C)o1	inactive	inactive	inactive	inactive	inactive	inactive	inactive	inactive	inactive	inactive	inactive	inactive	inactive	inactive		inactive	inactive	inactive		inactive
CC12CCCC=C1C(=O)OC2=O (stereo not given)	inactive	inactive	inactive	inactive	inactive	inactive	inactive	inactive	inactive	inactive	inactive	inactive	inactive	inactive	inactive	inactive	inactive		inactive	inactive
[O-][n+]1cccc(CO)c1	inactive	inactive	inactive	inactive	inactive	inactive	inactive	inactive	inactive	inactive	inactive	inactive	inactive	inactive	inactive	inactive	inactive		inactive	
CC(=O)N(CC(=O)N(C)C)c1ccccc1	inactive	inactive	inactive	inactive	inactive	inactive	inactive	inactive	inactive	inactive	inactive	inactive	inactive	inactive		inactive	inactive	inactive	inactive	inactive
CCC(=O)OC(=O)CC	inactive	27.1 µM (active)	inactive	inactive	inactive	inactive	inactive	inactive	inactive	inactive	inactive	inactive	inactive	inactive	inactive				inactive	inactive
CC[N+]1(CC)CCC(=C(c2ccccc2)c2ccccc2)C1C (stereo not given)	inactive	inactive	inactive	inactive	inactive	inactive	inactive	inactive	inactive	inactive	inactive	inactive	0.0259 µM (active)	inactive	inactive	inactive	inactive		inactive	inactive
CCO[Si](CCCCl)(OCC)OCC	inactive	inactive	inactive	inactive	inactive	inactive	inactive	inactive	inactive	inactive	inactive	inactive	inactive	inactive	inactive	inactive	inactive	inactive	inactive	inactive
O=C(NCCc1c[nH]c2ccccc12)c1cccnc1	inactive	inactive	inactive	inactive	inactive	inactive	inactive	inactive	inactive	inactive	inactive	3.01 µM (active)	inactive	inactive	inactive	inactive	inactive	inactive		inactive
Clc1cc(Cl)c(Cl)nc1Cl	inactive	inactive	inactive	inactive	inactive	inactive	inactive	inactive	inactive	inactive	inactive	24.6 µM (active)	inactive	inactive	inactive	inactive	inactive		inactive	inactive
O=C(O)C1CCC1	inactive	inactive	inactive	inactive	inactive	inactive	inactive	inactive	inactive	inactive	inactive	inactive	inactive	inactive	inactive	inactive	inactive		inactive	inactive
CN(C)CCc1c[nH]c2ccc(C[C@H]3COC(=O)N3)cc12	inactive	inactive	inactive	inactive	inactive	inactive	inactive	inactive	inactive	inactive	inactive	8.49 µM (active)	inactive	inactive	inactive	inactive	inactive	inactive	inactive	inactive
